Source: PubChem BioAssay (National Center for Advancing Translational Sciences (NCATS))
PNC inhibitor: High Content Assay for Compounds that inhibit the Assembly of the Perinucleolar Compartment. PC3M PTB-GFP, PNC prevalence imaging, 16 h; hits give low values. activity change (PNC), negative = inhibition, % at 10 µM. actives 3.1% (n = 140,000);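 active = readout at or below -70, meaning at least 70% loss of cells showing the perinucleolar compartment, a nuclear body marking cancer cells; inconclusive = readout between -30 and a set limit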;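 note: plate controls were DMSO wells for no effect and camptothecin positive control wells for full effect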
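Compounds are pinned in duplicate onto adhered PC3M cells stably expressing GFP-tagged PTB and incubated 16 h at 37 C. Cells are then fixed, nuclei stained with Hoechst, and PNC-positive cells counted.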
HPGD inh: qHTS Assay for Inhibitors of HPGD (15-Hydroxyprostaglandin Dehydrogenase). 15-hydroxyprostaglandin dehydrogenase [NAD(+)] (Homo sapiens), P15428. purified HPGD, NADH fluorescence kinetic, PGE2 substrate. Potency, µM, without a hit: at the highest dose activity change, negative = inhibition, usual class: inhibitors. actives 4.3% (n = 150,000); note: potency is the fitted concentration of half-maximal effect
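NADH formation kinetics: reaction with 30 uM PGE2 and 1 mM NAD+ (final), 20 nM enzyme, Tris-HCl pH 8 with Tween 20, after 15 min compound preincubation at room temperature. Fluorescence change, last versus first of five reads.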
ALDH1A1 block: qHTS Assay for Inhibitors of Aldehyde Dehydrogenase 1 (ALDH1A1); Potency, µM (highest dose often 75.3 µM), inactives show top-dose activity, negative = inhibition, most hits filed as inhibitors; actives 7.3% (n = 220,000); Aldehyde dehydrogenase 1A1 (Homo sapiens), P00352; Purified ALDH1A1, NADH fluorescence, propionaldehyde substrate;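 note: potency is the fitted concentration of half-maximal effect; plate controls were no enzyme wells and a reference inhibitor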
Target sequence (P00352 whole entry, looked up): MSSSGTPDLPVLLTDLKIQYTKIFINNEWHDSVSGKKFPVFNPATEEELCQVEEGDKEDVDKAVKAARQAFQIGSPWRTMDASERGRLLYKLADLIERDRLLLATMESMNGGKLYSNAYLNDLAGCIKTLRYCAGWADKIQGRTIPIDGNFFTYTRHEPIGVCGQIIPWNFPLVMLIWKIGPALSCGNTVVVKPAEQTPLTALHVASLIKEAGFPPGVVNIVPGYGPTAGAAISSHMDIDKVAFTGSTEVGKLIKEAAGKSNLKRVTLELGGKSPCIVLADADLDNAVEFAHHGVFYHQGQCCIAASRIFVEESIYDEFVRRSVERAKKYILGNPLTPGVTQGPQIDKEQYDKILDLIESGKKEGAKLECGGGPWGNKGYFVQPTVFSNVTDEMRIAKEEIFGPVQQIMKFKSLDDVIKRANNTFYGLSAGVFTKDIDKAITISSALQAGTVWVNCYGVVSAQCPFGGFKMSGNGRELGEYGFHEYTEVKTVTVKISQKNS
Numbers without * were called inactive; [ ] = remark or other dose. Hits are enriched below; roughly 11% of the tested compounds scored in any of these assays. Unless noted, calls come from the whole dose curve; as a rule, active = well fitted inhibition curve with a large enough effect (not every such curve was filed as active); inconclusive = small, poorly fitted or top-dose-only effect, or another doubt; inactive = no such curve, though single readings can be large or run the other way. Unless noted, % is set by controls: 0 for no effect and ±100 for the full control effect.

Results for O=C(CSc1ccccn1)Nc1ccc2c(c1)oc1ccccc12 ?
PNC inhibitor: 25.7; HPGD inh: 25.1µM*; ALDH1A1 block: -1.1%

What do the screens show for `CCn1c(=O)c2cc(C(=O)N(C)c3ccc(OC)cc3OC)sc2c2ccccc21`?
ALDH1A1 block: -4.3%

How did CC(=O)N(c1ccccc1)C1CCCC1 do in these assays?
PNC inhibitor: 1.9; HPGD inh: -7.4%; ALDH1A1 block: 0.8%

Results for CCN(CC)C(=O)CSc1nc2c(sc(=S)n2-c2ccccc2)c(=O)n1Cc1ccco1 ?
PNC inhibitor: 44.8; HPGD inh: 31.6µM*; ALDH1A1 block: 10µM*

What do the screens show for `CC(C)CCCNc1nc(N2CCOCC2)nc(N2CCOCC2)n1`?
PNC inhibitor: 45.3; HPGD inh: -3.3%; ALDH1A1 block: -0.1%

How did CCOc1ccc(C(=O)NC(=S)Nc2ccc(N3CCCCC3)cc2)cc1[N+](=O)[O-] do in these assays?
PNC inhibitor: 39.0; HPGD inh: 31.6µM*; ALDH1A1 block: 11.2µM*

How did O=C(C1CCCN(S(=O)(=O)c2ccc(F)cc2)C1)N(Cc1cccs1)C1CC1 (stereo not given) do in these assays?
PNC inhibitor: -4.6; HPGD inh: -3.5%; ALDH1A1 block: 17.8µM*

What do the screens show for `O=C(Nc1ccc(Nc2ccncc2)cc1)c1ccc(Nc2ccnc3ccc([N+](=O)[O-])cc23)cc1[N+](=O)[O-]`?
ALDH1A1 block: 31.3%

What do the screens show for `Fc1cccc(F)c1/C=N/N1CCOCC1`?
ALDH1A1 block: -4.2%

Results for COCCN1C(=O)c2ccc(C(=O)O)cc2C1=O ?
PNC inhibitor: 19.8; HPGD inh: -19.6%; ALDH1A1 block: inconclusive

What do the screens show for `O=[N+]([O-])c1cc(/C=N/Nc2nc(N3CCCCC3)nc(N3CCCCC3)n2)ccc1O`?
PNC inhibitor: 47.5; HPGD inh: -21.8%; ALDH1A1 block: inconclusive

Results for COc1ccccc1NS(=O)(=O)c1cc(NC(=O)CNC(=O)c2ccccc2)ccc1C ?
PNC inhibitor: 38.2; HPGD inh: -12.5%; ALDH1A1 block: -14.3%

What do the screens show for `O=C(CN1CCN(C/C=C/c2ccccc2)CC1)Nc1cc([N+](=O)[O-])ccc1Cl`?
PNC inhibitor: -123.8*; HPGD inh: -8.7%; ALDH1A1 block: 10µM*

What do the screens show for `S=c1[nH]nc(-c2ccc(Cl)cc2Cl)n1Cc1ccccc1`?
PNC inhibitor: inconclusive; HPGD inh: 15.8µM*; ALDH1A1 block: 31.6µM*

Results for COc1cccc(NS(=O)(=O)c2cc(C)sc2C)c1 ?
PNC inhibitor: -100.0*; HPGD inh: inconclusive; ALDH1A1 block: -8.3%

How did Cc1c(C(=O)N2CCOCC2)cc(C(C)(C)C)n1-c1ccccc1 do in these assays?
ALDH1A1 block: 3.8%

What do the screens show for `O=C1C2C3C=CC(C3)C2C(=O)N1CNc1ccccn1` (stereo not given)?
PNC inhibitor: inconclusive; HPGD inh: -1.2%; ALDH1A1 block: 10.2%

How did COC(=O)c1ccc2nc(C)c(C)nc2c1 do in these assays?
PNC inhibitor: -18.9; HPGD inh: -9.2%; ALDH1A1 block: 6.3%

How did CN(C(=O)CSc1nc2ccccc2s1)c1c(N)n(Cc2ccccc2)c(=O)[nH]c1=O do in these assays?
ALDH1A1 block: -8.4%

What do the screens show for `OC1(c2ccc(F)cc2)CN(c2ccccc2)C2=[N+]1CCS2` (stereo not given)?
PNC inhibitor: -25.3; HPGD inh: -8.2%; ALDH1A1 block: -2.2%

What do the screens show for `CSc1cccc(NC(=O)CSc2nc3ccccc3o2)c1`?
PNC inhibitor: -98.2*; HPGD inh: -23.0%; ALDH1A1 block: inconclusive

How did O=C1CC(N2CCN(c3cccc(C(F)(F)F)c3)CC2)C(=O)N1c1ccccc1 (stereo not given) do in these assays?
PNC inhibitor: inconclusive; HPGD inh: -1.3%; ALDH1A1 block: -10.1%

Results for CCOC(=O)CSc1cc(C)nc2ccc(OC)cc12 ?
ALDH1A1 block: 4.2%

What do the screens show for `Cc1[nH]nc(Nc2ccccc2)c1[N+](=O)[O-]`?
PNC inhibitor: 44.0; HPGD inh: -28.3%; ALDH1A1 block: -2.7%

How did COC(=O)CSc1n[nH]c(-c2cccnc2)n1 do in these assays?
PNC inhibitor: 32.2; HPGD inh: -11.1%; ALDH1A1 block: 12.2%

Results for Cc1nn(-c2ccccc2)c2c1/C(=N/O)CC(C)(C)C2 ?
PNC inhibitor: 2.0; HPGD inh: 0.9%; ALDH1A1 block: -3.6%

Results for Cc1c(NC(=O)C(C)n2cc([N+](=O)[O-])cn2)c(=O)n(-c2ccccc2)n1C (stereo not given) ?
ALDH1A1 block: 1.5%

What do the screens show for `CC(NC(=O)Cc1ccc(-c2ccccc2)cc1)c1ccccc1` (stereo not given)?
PNC inhibitor: 2.7; HPGD inh: 14.1µM*; ALDH1A1 block: 11.2µM*
